# Rows were chosen to be rich in hits. Some 2.7% of all compounds tested hit in one or more screens of this group.
# mIDH1 inhibitor: blocks human mutant IDH1 R132H enzyme | AID 602179 | O75874 | 390,000 tested, 0.093% active | Potency, µM (top dose mostly 76.6 µM), usual class: inhibitors | IDH1-R132H enzyme, NADPH consumption, diaphorase/resazurin fluorescence; note: nearly all actives have a fitted effect of over 65% in size
#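 IDH1-R132H (0.5 ug/mL dispensed) in pH 7.5 Tris buffer was preincubated 30 min with compound, then given a substrate mix of 0.016 mM NADPH and 2 mM alpha-KG for 80 min at room temperature; remaining NADPH was read by diaphorase/resazurin fluorescence.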
# GLP1R inv ag: inverse agonists of human GLP-1 receptor; P43220; HEK293 GLP-1R CRE-luciferase, luminescence, 24 h; GLP-1R form is constitutively active; Potency, µM (top dose mostly 38.3 µM), usual class: inhibitors; 410,000 tested, 1.6% active; AID 624417; note: nearly all actives have a fitted effect of over 55% in size
# Target sequence (P43220 whole entry, looked up): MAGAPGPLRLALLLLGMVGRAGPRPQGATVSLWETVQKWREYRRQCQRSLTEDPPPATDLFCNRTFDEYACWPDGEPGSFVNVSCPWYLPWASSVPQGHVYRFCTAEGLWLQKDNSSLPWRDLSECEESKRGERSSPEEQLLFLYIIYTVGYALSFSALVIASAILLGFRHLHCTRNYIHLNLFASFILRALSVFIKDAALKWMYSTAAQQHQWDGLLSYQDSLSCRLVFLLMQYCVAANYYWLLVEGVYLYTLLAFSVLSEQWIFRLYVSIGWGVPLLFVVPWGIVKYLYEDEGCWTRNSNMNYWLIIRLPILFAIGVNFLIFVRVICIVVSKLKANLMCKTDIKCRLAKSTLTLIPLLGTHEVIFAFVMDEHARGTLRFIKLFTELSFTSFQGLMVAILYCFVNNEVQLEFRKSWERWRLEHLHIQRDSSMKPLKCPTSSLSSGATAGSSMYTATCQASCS
#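 Inverse agonism was detected as reduced cAMP-driven luciferase luminescence after 24 h compound treatment. The cells were HEK293 clones expressing constitutively active human GLP-1R with the reporter. Reporter-only and GPR119 cell lines served as counterscreen controls.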
# TrxR1 inh: inhibitors of rat thioredoxin reductase 1; 390,000 tested, 1% active; AID 588453; recombinant rTrxR1, NADPH fluorescence consumption, selenite substrate; Potency, µM (highest dose often 114 µM), most hits filed as inhibitors; O89049; note: nearly all actives have a fitted effect of over 65% in size
#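 Rat TrxR1 (90 nM in the dispensed reagent) was pre-reduced with 400 uM NADPH for 5 min at room temperature, then incubated with compound for 15 min. After 400 uM selenite was added, NADPH fluorescence (Ex 340/Em 450 nm) was followed for 8 min.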
# GLP1R cytotox: cytotoxicity in counter-screen for GLP-1R inverse agonists; 410,000 tested, 0.13% active; Potency, µM (doses to about 38.3 µM), actives largely listed as inhibitors; HEK293 cAMP-luciferase reporter cells, luminescence, 24 h; AID 624418;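 note: loss of luciferase light is scored as toxicity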
#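 1536-well qHTS counterscreen of the MLSMR; 200 cells/uL, 12 h pre-incubation, 23 nL cpd, 24 h at 37 deg C 5% CO2, luciferase detection reagent, 12 min RT, luminescence. Inhibition = undesired.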
# GLP-1R agonist: agonists of human GLP-1 receptor; 380,000 tested, 0.007% active; P43220; HEK293 GLP-1R CRE-luciferase, luminescence, 4-6 h; cells express a hypersensitive GLP-1R form; Potency, µM (series often up to 45.6 µM), usual class: activators
# TrxR1 substrate: substrates of rat thioredoxin reductase 1; O89049; 390,000 tested, 0.01% active; Potency, µM (top dose mostly 114 µM); purified TrxR1 substrate turnover, NADPH consumption readout; note: nearly all actives have a fitted effect of over 50% in size
#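 Rat TrxR1, dispensed at 90 nM, was prereduced with 400 uM NADPH (final) for 5 min at ~22 deg C, then incubated with compound 15 min before 400 uM selenite. A first-read NADPH fluorescence drop versus no-compound background flagged substrates.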
# Numbers stand for hits; i = inactive; ? = inconclusive; nt = no result given; [ ] = dose if it differs, or a comment. Calls come from the whole dose curve; as a rule, active = well fitted curve in the direction sought with a large enough effect; inconclusive = small, poorly fitted or top-dose-only effect, or another doubt; inactive = no such curve, though single readings can be large; an effect the other way counts as inactive or inconclusive.
SMILES,mIDH1 inhibitor,GLP1R inv ag,TrxR1 inh,GLP1R cytotox,GLP-1R agonist,TrxR1 substrate
CC(=O)N/N=C\c1cccc(OC/C=C/c2ccccc2)c1,i,3.5µM,i,i,i,i
Cc1cc(-c2ccc(S(=O)(=O)Nc3ccc(Cl)cc3)cc2)on1,i,?,i,i,nt,i
CCCOC(=O)c1cc(-c2ccc(/C=C3/C(=O)N(C)C(=O)C(C#N)=C3C)o2)ccc1Cl,i,i,18µM,i,i,i
S=C1NCCc2ccccc2C1c1ccccc1Cl (configuration not stated),i,?,i,?,i,i[0.457 µM]
COc1ccc(Cl)cc1NC(=O)CCc1c(C)nc2c(c1C)c(=O)n(C)c(=O)n2C,i,i,i,i,i,i
COC1=C(C(=O)O)N2C(=O)[C@@H](NC(=O)C(N)C3C=CCC=C3)[C@H]2SC1 (some centres not stated),nt,nt,nt,nt,i,nt
C(=C\c1ccnc2ccccc12)/c1cccnc1,nt,nt,i,nt,nt,i
Cc1ccc(NC(=O)C2CCCN(S(=O)(=O)c3cccc4cccnc34)C2)cc1Cl (configuration not stated),i,10µM,i,i,nt,i
Cc1ccc2nccc(/C=C/c3ccc(N(C)C)cc3)c2c1,nt,nt,i,nt,nt,i
COc1cccc(CN(C)CC(O)COc2cc(Cl)ccc2Cl)c1 (configuration not stated),i,10µM,i,i,i,i
O=C(C1CCCO1)N1CCN(Cc2c(O)ccc3ccccc23)CC1 (configuration not stated),i,?,7.08µM,i,i,i
CCOC(=O)C1CCCN(C(=O)c2ccc3c(c2)sc2nc(-c4cccc(OC)c4)cn23)C1 (configuration not stated),i,i,i,i,nt,i
CC(=O)c1nn(-c2ccc(OC(F)(F)F)cc2)nc1Nc1ccc(Cl)cc1,i,i,i,i,nt,i
CC(C)S(=O)(=O)c1oc(-c2ccc(F)cc2)nc1S(=O)(=O)c1ccccc1,i,?,0.32µM,?,nt,i
Cc1cccc(CS(=O)(=O)c2nnc([C@H](Cc3ccccc3)NC(=O)OC(C)(C)C)o2)c1,i,?,0.398µM,?,i,i
O=C1NC2CCCCN2C12CCN(CCCN1c3ccccc3CCc3ccc(Cl)cc31)CC2 (configuration not stated),nt,nt,nt,nt,i,nt
CCOc1ccccc1NC(=O)CCN(c1ccc(C)cc1)S(=O)(=O)c1ccccc1,i,11µM,i,i,i,i
COc1cccc(-c2csc(N3CCN(CC(=O)NNC(=O)c4ccc(Br)cc4)CC3)n2)c1,i,11µM,i,i,i,i
CC(C)=CCC[C@H](C)C[C@@H]1Cc2[nH][nH]c(=O)c2[C@@H](c2ccc(F)cc2)O1,nt,5.6µM,nt,i,i,nt
CCc1nnc(NS(=O)(=O)c2ccc(NC(=S)NC(=O)c3ccc(Br)cc3)cc2)s1,?,i,50.1µM,i,i,i
O=C(COC(=O)c1ccc([N+](=O)[O-])o1)Nc1ccc2c(c1)OCO2,i,i,18µM,i,i,i
CCOC(=O)c1sc(NC(=S)NC(=O)c2ccccc2)c(C(=O)OCC)c1C,i,i,i,i,i,i
CCN(CC)CCNC(=O)NC(=O)c1ccc(Cl)cc1,i,i,i,i,i,i
CCCCCC[n+]1c(-c2ccc(Cl)cc2Cl)csc1Nc1ccccc1,i,10µM,i,i,i,i
CC(=O)Nc1cccc(-c2cnc(N)c(C(=O)c3cccnc3)n2)c1,i,?,i,i,i,i
SMILES,mIDH1 inhibitor,GLP1R inv ag,TrxR1 inh,GLP1R cytotox,GLP-1R agonist,TrxR1 substrate
CCCCN(CC)CCNC(=O)c1cc2c(=O)n(CC)c3ccccc3c2s1,i,?,i,i,i,i
CC(C)c1ccc(Nc2nc(Nc3ccc(Cl)cc3)nc(N3CCOCC3)n2)cc1,nt,nt,i,nt,nt,i
COc1ccc(C(=O)Nc2cc(C(=O)c3ccccc3)c(C)oc2=O)cc1,i,i,11.2µM,i,i,i
O=C(NCCc1ccccc1)c1ccc(Cn2c(SCc3ccccc3F)nc3cccnc32)cc1,i,?,i,i,nt,i
CCOC(=O)CCCc1sc(N)nc1-c1[nH]c(=O)[nH]c1C,i,i,7.94µM,i,i,i
CSc1nn(Cc2ccc(Cl)cc2)c(N(C(C)=O)C(C)=O)c1S(=O)(=O)c1ccccc1,?,?,i,i,i,i
CC(C)CCOc1ccc(C(=O)NCC(c2ccco2)N(C)C)cc1 (configuration not stated),i,7.9µM,i,i,i,i
COc1ccccc1NC(=S)NC(=O)/C=C/c1ccco1,i,i,20µM,i,i,i
C/C(=N\NC(=S)NCCc1ccccc1)c1ccc(C)cc1,i,?,i,10µM,i,i
O=C1ON=C(c2ccccc2)/C1=C/c1ccccc1,i,i,4.5µM,i,i,i
Cc1ccc(/C=C2/C(=O)ON=C2c2ccccc2)o1,i,i,3.98µM,i,i,i
COc1ccc(C(=O)/C=C/Sc2nc3ccccc3o2)cc1,i,i,1µM,i,i,i
O=C(NC(=S)Nc1ccc(S(=O)(=O)Nc2nccs2)cc1)c1ccccc1,i,i,39.8µM,i,i,i
CCCSc1ncc(Cl)c(C(=O)Nc2nc3ccc(C)cc3s2)n1,nt,i,i,i,nt,i
O=C(NC1CCCCC1)C(c1cccnc1)N(C(=O)CCl)c1ccccc1Cl (configuration not stated),i,1.58µM,i,i,i,i
CCOC(=O)c1c(C)oc2c1c1c(c3ccccc32)OCN(CCCC(=O)O)C1,i,i,3.5µM,i,i,i
CCN1CCN(Cc2ccc(NC(=O)c3cc(NC(=O)c4cc(C)on4)cc(OC)c3)cc2C(F)(F)F)CC1,i,?,i,?,i,i
CCOc1ccc(NC(=O)CC2C(=O)N(c3ccccc3)C(=O)N2Cc2ccc3c(c2)OCO3)cc1 (configuration not stated),i,i,i,i,nt,i

# Screening results (PubChem BioAssay)
